# Screens (PubChem BioAssay)
# An excerpt weighted towards active compounds, which were near 3.8% of everything screened.
# ATXN2 expr inh = reduces ATXN2 reporter expression in HEK-293 cells. hit rate 0.72% among 360,000. Potency, µM (titrated, usually from 57 µM), inactives show top-dose activity change, negative = inhibition, usual class: inhibitors. HEK-293 ATXN2-luciferase reporter, luminescence, 24 h. AID 1745845; also: % is scaled to controls: 0 for no effect and ±100 for the full control effect; nearly all actives have a fitted effect of over 55% in size
#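 qHTS (up to 57 uM final) was run with 24 h compound exposure of reporter cells at 37 °C. Each well was multiplexed: SteadyGlo luminescence measured ATXN2-luciferase expression after a fluorogenic Gly-Phe-AFC viability readout (25 uM final).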
# ATXN viability = cell viability loss in ATXN counter-screen | S2 cells (HEK-293 line with an ATXN2-luciferase reporter) viability, CellTiter-Fluor protease fluorescence, 24 h | Potency, µM (highest dose often 56.7 µM), actives largely listed as cytotoxic | hit rate 0.49% among 400,000 | AID 651635; also: nearly all actives have a fitted effect of over 40% in size
# Nrf2 block = blocks Nrf2 signaling. A549 ARE-Fluc reporter, luciferase luminescence, 18-24 h. Potency, µM (series often up to 46 µM), without a hit: at the highest dose activity change, negative = inhibition, most hits filed as inhibitors. hit rate 2.1% among 360,000; also: % is scaled to controls: 0 for no effect and ±100 for the full control effect; nearly all actives have a fitted effect of over 60% in size
#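 Nrf2 activity is the BugLite luminescence, read 15 min after reagent at room temperature, following CellTiter-Fluor cytotoxicity readout (30 min, 37C). Compound titrations were applied for 18-24 h to 5000 A549 ARE_Fluc cells/well in 5% FBS OPTI-MEM.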
# A549 viability = A549 cytotoxicity, counter-screen for Nrf2 inhibitors. hit rate 0.16% among 390,000. Potency, µM (doses to about 46 µM), without a hit: top-dose activity change, negative = cytotoxicity, most hits filed as inhibitors. A549 ARE-Fluc cells, CellTiter-Fluor viability, 18-24 h; also: % is scaled to controls: 0 for no effect and ±100 for the full control effect
#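 A549 ARE_Fluc cells in 5% FBS OPTI-MEM were exposed to compounds in concentration-response for 18-24 h at 37 deg C. Viability was read by CellTiter-Fluor fluorescence (Ex 405/Em 525) after 30 min, before the luciferase read.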
# TGFb inhibitor = inhibitors of TGF-b signaling | Potency, µM (titrated, usually from 46.1 µM), for inactives: top-dose activity, negative = inhibition, most hits filed as inhibitors | AID 588855 | hit rate 1.2% among 410,000 | HepG2 CAGA-GFP TGF-b/SMAD3 reporter, GFP fluorescence, 18 h; TGF-beta stimulated, 500 pg/mL final; also: % is scaled to controls: 0 for no effect and ±100 for the full control effect; nearly all actives have a fitted effect of over 65% in size
#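 Inhibition of TGF-beta-driven CAGA-GFP reporter expression in HEPG2 cells is measured by cellular GFP fluorescence after 18 h stimulation with 500 pg/mL recombinant TGF-beta in 1% FBS medium at 37 degrees C.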
# HepG2 tox = kills HepG2 cells in TGF-b inhibitor counter-screen | HepG2 CAGA-GFP viability, ATP luminescence, 18 h | hit rate 0.76% among 410,000 | Potency, µM (top dose mostly 46.1 µM), for inactives: at the highest dose activity change, negative = cytotoxicity, most hits filed as cytotoxic
#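 HepG2 CAGA-GFP cells (1000/well, DMEM with 1% FBS) received compound, then TGF-beta at 500 pg/mL final, and were incubated 18 hours at 37 degrees C. Viability was read by CellTiter-Glo luminescence. Media-only wells were set as complete cell-killing and DMSO as no toxicity.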
# Numbers without * were called inactive; i = inactive; ? = inconclusive; . = not tested or not shown; [ ] = dose if it differs, or a comment. Calls follow the shape of the dose curve; as a rule, active = well fitted curve in the direction sought with a large enough effect; inconclusive = small, poorly fitted or top-dose-only effect, or another doubt; inactive = no such curve, though single readings can be large; an effect the other way counts as inactive or inconclusive. Potency is read from the fitted curve at half-maximal effect.
SMILES,ATXN2 expr inh,ATXN viability,Nrf2 block,A549 viability,TGFb inhibitor,HepG2 tox
CC1=NN(C(=O)c2ccc(Br)cc2)C(O)(C(F)(F)OC(F)(F)F)C1 (centres undefined),-7.8%,i,?,-19.4%,15.8µM*,-60.1%
CC(C)COc1ccc(Nc2ncnc3ccc(Br)cc23)cc1,9.7%,i,5.7%,3.2%,6.8%,-2.6%
CCCCN1CCCc2cc(CN(CCCN3CCOCC3)C(=O)Nc3ccc(CC)cc3)ccc21,3.6%,i,.,?,18.5%,3.4%
Cc1nnc(Sc2c(-c3ccccc3)c3ccc(Cl)cc3[nH]c2=O)s1,4.0%,i,18.4µM*,-12.6%,-19.1%,-3.2%
COc1ccc(-c2cc(C)nc(SCC(=O)c3cccc([N+](=O)[O-])c3)n2)cc1,0.1%,i,20.6µM*,-21.9%,7.9%,1.5%
Cc1cccc(C)c1NC(=O)c1nc(SC(C)C)ncc1Cl,-13.1%,i,?,9.5%,-18.6%,-11.2%
Cc1cccc2c(=O)cc(CSc3ccccc3NC(=O)c3cccc(Cl)c3)[nH]c12,-7.7%,31.6µM*,.,0.5%,-31.9%,-28.0%
COC(=O)COc1ccc(-c2nnc(Nc3ccc(O)cc3)c3ccccc23)cc1,?,?,-2.3%,-1.2%,?,11.2µM*
CCOCCc1nn2c(=O)cc(COC(=O)c3ccccc3NC(=O)c3ccccc3F)nc2s1,14.3%,i,.,2.9%,-5.9%,2.8%
O=C(Cn1c(-c2cccs2)cc2ccccc21)N1CCN(c2ccc(F)cc2)CC1,7.6%,i,23.7%,0.3%,-9.8%,-4.3%
CCCCN1CCc2c1nc1ccc(Br)cc1c2N,?,.,-18.1%,?,?,15.8µM*
CCN1C(=O)c2cccc3c(NC(=O)c4ccc(OC)c(OC)c4)ccc1c23,14.6%,?,-22.3%,-13.3%,-11.5%,-8.2%
COc1ccc(-c2c(C#N)c(SCC(=O)Nc3ccccc3C)nc(C)c2C(=O)Nc2ccccc2)cc1OC,.,.,-3.2%,-2.8%,-1.7%,-13.7%
CCCn1nc(-c2nnc(-c3ccc(C)c(C)c3)o2)c2ccccc2c1=O,-2.1%,i,8.0%,7.8%,12.1%,1.7%
COc1ccc(C(=O)N2CCN(Cc3ccc4c(c3)OCO4)CC2)cc1OC,.,i,16.4µM*,-6.5%,?,-17.6%
CCc1ccc(NC(=O)c2ccc(NC3=NC4CS(=O)(=O)CC4S3)cc2)cc1 (centres undefined),25.0%,i,8.2%,-7.6%,1.0%,-0.6%
CN(C)c1ccc(C(=O)NCc2ccc3c(c2)CCN3C(=O)c2ccccc2)cc1,.,.,.,0.2%,9.3%,-11.5%
CCN(CC(=O)Nc1ccccc1OC)C(=O)CSCC(=O)Nc1ccc(OC)cc1,-6.1%,i,0.1%,-3.0%,-1.3%,4.5%
COc1ccc(C(C(=O)NC2CCCCC2)N(C(=O)CCl)c2ccc(C)cc2)cc1 (centres undefined),?,.,?,-13.4%,?,-39.5%
CCc1nnc(NC(=O)C2CCN(c3nc(C)cc(C)n3)CC2)s1,-4.6%,i,-8.6%,.,-14.1%,-14.1%
CCC(NC(=O)c1cc(COc2cncc(Cl)c2)on1)c1ccncc1 (centres undefined),.,i,?,6.1%,-11.5%,-1.9%
Cc1cc(Br)ccc1NC(=O)c1cc2c(=O)n(C)c3cc(Cl)ccc3c2s1,5.1%,i,16.4%,11.1%,3.9%,-10.9%
CSc1nc(NCC(C)O)c2c3c(sc2n1)CN(C)CC3 (centres undefined),.,i,9.7%,14.5%,-4.2%,-15.3%
CC1=C(C(=O)Nc2ccccc2)C(c2cccn2C)n2ncnc2N1 (centres undefined),8.6%,i,.,7.2%,-7.8%,0.0%
O=C1NC(=S)S/C1=C\c1cccc([N+](=O)[O-])c1,-21.7%,?,18.4µM*,?,-10.6%,-19.8%
SMILES,ATXN2 expr inh,ATXN viability,Nrf2 block,A549 viability,TGFb inhibitor,HepG2 tox
O=C(Cn1ncc(N2CCOCC2)c(Cl)c1=O)c1ccc(Cl)cc1,0.2%[11.3 µM],?,30.0%,6.1%,-3.1%,-27.2%
C=C(C)COc1ccc(-c2[nH]ncc2Oc2cccc(OC)c2)c(O)c1,-34.2%,i,?,-15.9%,?,17.8µM*
COc1ccc(C(=O)Nc2ccc3nc(SCC(=O)N4CCCC4)sc3c2)cc1,.,.,-8.5%,-2.5%,0.0%,-13.9%
COC(=O)C1=C(C)Nc2nnnn2C1c1cccnc1 (centres undefined),-4.9%,i,.,12.1%,31.8%,4.8%
CCCCN(CCCC)CC(O)c1cc(Cl)cc2c1-c1ccc(Cl)cc1/C2=C/c1ccc(Cl)cc1 (centres undefined),25.1µM*,?,.,.,.,.
COc1ccc(N(C)S(=O)(=O)c2cccc(C(=O)Nc3cccc(C(=O)NC4CC4)c3)c2)cc1,?,?,?,1.4%,5.7%,-4.7%
Cc1nc(N2CCN(C)CC2)c2c3c(sc2n1)CCCC3,-12.3%,i,?,-26.1%,6.6%,1.5%
CN(Cc1ccccc1)S(=O)(=O)c1cccc(C(=O)O)c1,-38.4%,?,-6.5%,-4.9%,0.9%,-16.7%
O=C(Nc1nnc(-c2cccs2)o1)c1cccc(C(F)(F)F)c1,15.8µM*,?,?,-1.0%,?,-17.9%
O=C1CSC2(C(=O)N(Cc3ccccc3F)c3ccccc32)N1c1cccc(C(F)(F)F)c1 (centres undefined),?,i,?,-0.3%,11.2µM*,-11.2%
CCc1nc2ccc(C(=O)N3CCN(S(=O)(=O)CC)CC3)cn2c1N(C)CCC(C)C,4.8%,i,.,.,-0.2%,3.16µM*
COc1ccc(N2CCN(C(=O)c3ccc(CNS(=O)(=O)c4ccc(C)cc4)cc3)CC2)cc1,-17.2%,i,-8.7%,-11.1%,-14.5%,-28.3%
Cc1ccc(-c2nnc3ccc(SCC(=O)N4CCCc5ccccc54)nn23)cc1,?,8.91µM*,-9.3%,-7.3%,-17.6%,2.3%
CCOC(=O)Cc1c(C)nc2c(-c3ccccc3)c(C)[nH]n2c1=O,-5.7%,i,-9.5%,-4.9%,-3.3%,0.0%
Cc1ccc2nc(NC(=O)CSCC(=O)OCC(=O)c3ccc(Br)cc3)sc2c1,5.62µM*,i,18.4µM*,-3.8%,-0.5%,-19.2%
CCOc1ccccc1NC(=O)CSc1ccc(-c2sc(C)nc2C)nn1,-15.4%,i,20.6µM*,3.2%,-18.6%,-1.5%
CNc1c(C(=O)O)ccc2c1C(=O)c1ccccc1C2=O,-26.1%,?,?,18.4µM*,36.8%,8.2%
COc1ccc2nc(Sc3c([N+](=O)[O-])nc(C)n3Cc3ccccc3)[nH]c2c1,-16.2%,?,13µM*,?,?,-31.9%
CC(C)COc1ccc(C(=O)N(CC(=O)Nc2ccccc2C(F)(F)F)Cc2ccco2)cc1,-18.7%,i,18.4µM*,?,-9.7%,-6.9%
C[C@@H](NC(=O)c1coc(=O)c(Br)c1)c1ccccc1,?,?,?,-12.0%,?,12.6µM*
